According to PubChem BioAssay (NCI):
About 83,000 compounds went through this panel and 20% of them were active in at least one assay; those are over-represented in the sample as a whole.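 For each line, cells grew in 96-well plates with the test compound present at a single concentration for 48 hours.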 A number with no mark means an inactive call. Calls of active or inactive are those of the source. Rule for the calls: active = growth percent below 10; inactive = the rest.

Legend:
Assay in all cases: NCI-60 one-dose screen, 48 h (100 = growth as untreated, 0 = no growth, -100 = all killed)
Conditions in all cases: 10 µM unless noted
T-47D breast = system: T-47D breast
BT-549 breast = system: BT-549 breast
MDA-MB-435 melanoma = system: MDA-MB-435 melanoma
SW-620 colon = system: SW-620 colon
MCF7 breast = system: MCF7 breast
HCT-116 colon = system: HCT-116 colon
KM12 colon = system: KM12 colon
HCC-2998 colon = system: HCC-2998 colon

| SMILES | growth (T-47D breast) | growth (BT-549 breast) | growth (MDA-MB-435 melanoma) | growth (SW-620 colon) | growth (MCF7 breast) | growth (HCT-116 colon) | growth (KM12 colon) | growth (HCC-2998 colon) |
| --- | --- | --- | --- | --- | --- | --- | --- | --- |
| O=C1C(Cl)=C(Nc2ccc(S(=O)(=O)N3CCOCC3)cc2)C(=O)c2ccccc21 | 69.8% | 45.9% | 88.1% | 32.5% | 58.9% | 4.7% (active) | 64.5% | – |
| COc1cc2oc(-c3cccc(NC(=O)c4ccccc4)c3)cc(=O)c2c(OC)c1OC | 50.2% | 74.1% | 80.7% | 91.5% | 77.3% | 67.7% | 64.4% | – |
| COC(=O)Nc1nc2ccc(S(=O)c3ccccc3)cc2[nH]1 (configuration not stated) | 89.1% | 77.9% | -33.4% (active) | 27.2% | 44.1% | 39.4% | 31.6% | – |
| Cn1cc(-c2csc(-c3cn(C(=O)OC(C)(C)C)c4ccc(Br)cc34)n2)c2ccnc(Cl)c21 | 66.8% | 63.9% | 63.7% | 75.8% | 82.8% | – | 90.4% | 95% |
| CCN(CC)S(=O)(=O)c1ccc(S(=O)(=O)N2CCC[C@@H](C(=O)N3CCN(c4nc(C(C)C)no4)CC3)C2)cc1 | 43.1% | 62.9% | 55.7% | 79.5% | 50.7% | – | 77.4% | 78.7% |
| O=C1NC(=C(Cl)Cl)/C(=N\S(=O)(=O)NCc2ccccc2)N1 | 52% | 97.8% | 95.8% | 111% | 74.4% | – | 62.9% | 127% |
| CCOC(=O)C(=O)C(C(=O)OCC)c1ccccc1 (configuration not stated) | 100% | 97.3% | 101% | 103% | 101% | – | – | 114% |
| Cc1ccc(NC(=O)c2sc3nc(C)c(Br)c(C)c3c2N)cc1 | 61.9% | 79.7% | 81.8% | 78.3% | 59.1% | – | 74.8% | 92.1% |
| Oc1c(Br)cc(Br)c2ccc(Cn3cc(-c4ccc(C(F)(F)F)cc4)nn3)nc12 | 46.2% | 72.6% | 48.2% | -16.3% (active) | 27.9% | – | 104% | 117% |
| O=C(/C=C/c1cccc(Cl)c1)c1cccc(OCCCOc2cccc(C(=O)/C=C/c3cccc(Cl)c3)c2)c1 | 90.4% | 90.2% | 102% | 90.7% | 20.8% | – | 96.8% | 109% |
| O=C(CN1CCCCC1)Nc1nc(-c2cc3ccccc3oc2=O)cs1 | 87.7% | 100% | 104% | 99.2% | 88.7% | – | 99.9% | 104% |
| COc1ccc(F)cc1/C=C/C(=O)/C=C(/C=C/c1cc(F)ccc1OC)OB(F)F | 36.4% | 33.7% | 2.57% (active) | 14.1% | 29.2% | 0.9% (active) | 73.6% | – |
| CCCCCCCCCCCCCCCCCCOc1ccccc1CC(=O)OCC[N+](C)(C)C | 28.8% | 46.5% | 31.5% | 23.9% | 34% | – | -27.4% (active) | 27.9% |
| Nc1[nH]n2cc(-c3ccccc3)nc2c1N=Nc1ccc(S(N)(=O)=O)cc1 | 42.8% | 59.5% | 28.9% | 26.1% | 45.5% | 22.6% | 33.3% | – |
| COc1ccc(C(=O)N2c3ccccc3Sc3ccccc32)c(OC)c1 | 41.5% | 16.9% | -43% (active) | 24.8% | 19.9% | 9.42% (active) | 14.3% | – |
| CCCC/C(CC)=N\NS(=O)(=O)c1ccc([N+](=O)[O-])cc1 | 95.3% | 114% | 107% | 106% | 102% | – | 98.6% | 107% |
| NS(=O)(=O)c1ccccc1NC(=O)Nc1nc2ccccc2s1 | 87.3% | 98.2% | 103% | 101% | 82.4% | – | 104% | 95.8% |
| Cc1ccc2c(c1)=C/C(=C\c1cc(-c3ccccc3)oc1O)C(=O)N=2 | 97.7% | 94.3% | 110% | 107% | 89.2% | – | 100% | 115% |

| SMILES | growth (T-47D breast) | growth (BT-549 breast) | growth (MDA-MB-435 melanoma) | growth (SW-620 colon) | growth (MCF7 breast) | growth (HCT-116 colon) | growth (KM12 colon) | growth (HCC-2998 colon) |
| --- | --- | --- | --- | --- | --- | --- | --- | --- |
| O=C(NCCNc1nccc(Nc2ccc(S(=O)(=O)Nc3ccccn3)cc2)n1)c1cccc([N+](=O)[O-])c1 | 89% | 96.9% | 103% | 102% | 88.5% | – | 99% | 109% |
| C[C@@H](CO)[C@@H]1CCC=C2CC[C@]3(C)[C@H](CC[C@@H]4[C@@]5(C)CCCNC(C)(C)[C@@H]5CC[C@]43C)[C@H]21 | 58.9% | 81.5% | 7.57% (active) | -72.1% (active) | 7.68% (active) | – | 4.99% (active) | -61.5% (active) |
| Cc1nc2sc(C(=O)Nc3ccc(Br)cc3)c(N)c2cc1C(O)c1ccccc1 (configuration not stated) | 45.6% | 71.1% | 1.03% (active) | 45.8% | 33.8% | – | 49.2% | 76.5% |
| COC(=O)[C@]1(C)CCC[C@]2(C)[C@H]3C[C@H]4C(C(C)C)=C[C@]3(CC[C@H]21)[C@@H]1C(=O)CC[C@H](OCCC#N)[C@@H]14 | 66.4% | 87.5% | 84.9% | 86.4% | 59.5% | – | 82% | 96.4% |
| O=CN1N=C(c2cccc(Nc3ccnc4cc(Cl)ccc34)c2)CC1c1ccccc1 (configuration not stated) | 45.5% | 35.7% | -34.4% (active) | 34.2% | 19.3% | – | – | 12.4% |
| CC(O)(c1ccccc1)C(c1ccccc1)C1CCCCN1 (configuration not stated) | 94.2% | 35.6% | 99.1% | 103% | 110% | – | 104% | 107% |
| COC(=O)c1nc(-c2ccc(C)cc2)oc1S(=O)(=O)c1cccc(OC)c1 | 90% | 70.6% | 100% | 65.5% | 95.6% | – | 93.5% | 103% |
| COc1cc2c(c(OC)c1OC)CCC(c1cccc(C(=O)Nc3ccc(C#N)cc3)c1)O2 (configuration not stated) | 3.61% (active) | 27.2% | 36.6% | 86.7% | 32.5% | – | 60.6% | 73.1% |
| CN1CCN(c2cc(Nc3cc(C4CC4)[nH]n3)nc(Nc3ccc(CC(=O)NCc4cccc(F)c4)cc3)n2)CC1 | 64.5% | 43.2% | 24.9% | 11.5% | 20% | – | 9.2% (active) | 35.1% |
| Cc1ccc(Nc2cc(N)nc(N)n2)cc1Cl | 76.6% | 101% | 98.9% | 112% | 74.7% | – | 93% | 100% |
| O=C(NCc1ccc(Cl)cc1Cl)C1CCC(=O)N1c1cccs1 (configuration not stated) | 75.8% | 86% | 97.2% | 106% | 88% | – | 101% | 93.4% |
| c1ccc2cc(C[n+]3ccn(CCCCCCCCCCn4cc[n+](Cc5ccc6ccccc6c5)c4)c3)ccc2c1 | -0.597% (active) | -39.6% (active) | 18.2% | 23.2% | 15.7% | – | -5.93% (active) | – |
| O=C(Nc1nc2ccccc2s1)c1ccc(F)cc1 | 55.3% | 109% | 101% | 112% | 68.1% | – | 52.8% | 69.9% |
| N#Cc1nc(-c2ccc(F)cc2)oc1S(=O)(=O)N1CCCCC1 | 2.97% (active) | 80% | 83.8% | -72.2% (active) | 56% | – | 99.1% | 105% |
| COc1cc2cc(NCc3cccc(Cl)c3)nc(C)c2cc1OC | 52.7% | 23.1% | 4.19% (active) | 17% | 55.4% | – | 38.8% | 38.9% |
| CC(=O)O[C@H]1CC2CCC3C(CC[C@@]4(C)C3C[C@H]([N+]3(C)CCCCC3)[C@@H]4OC(C)=O)[C@@]2(C)C[C@@H]1N1CCCCC1 (some centres not stated) | 109% | 108% | 99.5% | 106% | 111% | – | 108% | 111% |
| CCOc1ccc(NC(=O)CSc2oc(-c3ccccc3)nc2S(=O)(=O)c2ccc(C)cc2)cc1 | 57.4% | 94% | 87.4% | 74.3% | 61.9% | – | 65.4% | 82.6% |
